Results from PubChem BioAssay (NCI).
About 83,000 compounds went through this panel and 20% of them were active in at least one assay; those are over-represented in the sample as a whole.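 How to read the values: 0–100, growth inhibition (40 = 60% inhibited); 0, no net growth; -100 to 0, cell death (-40 = 40% of starting cells died; -100 = all dead).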 Unmarked numbers belong to inactive results. Active and inactive are the calls of the source. The calls were made as follows: active = growth percent below 10; inactive = the rest.

Test system: HL-60(TB) leukemia
Assay: NCI-60 one-dose screen, 48 h (100 = growth as untreated, 0 = no growth, -100 = all killed)
Conditions: 10 µM unless noted

| Compound | growth |
| --- | --- |
| CCN(CC)CC(C)(C)C(=O)/C=C/c1ccccc1 | 26.2% |
| CCCCCCCC/C=C\CCCCCCCCOc1ccc(CC(=O)NCC[N+](C)(C)C)cc1 | -35.7% (active) |
| COc1ccc(-c2nc3sccn3c2/C=C/C(=O)c2c[nH]c3ccccc23)cc1 | 117% |
| COc1ccc(S(=O)(=O)NCCCNc2nccc(-c3c(-c4ccc(F)cc4)nc4sccn34)n2)cc1 | 70.4% |
| O=C(O)c1ccc(-c2nn(-c3ccc(C(F)(F)F)cc3)cc2CNc2ccc(Oc3ccccc3)cc2)cc1 | 35.5% |
| Cc1cc(NC(=O)c2ccccc2)c(Cl)cc1N | 54.7% |
| CC(C)(C)c1ccc(Cn2c(-c3nonc3N)nc3ccccc32)cc1 | 51.4% |
| COC(=O)c1ccc2oc(NC(=O)c3ccc(N4CCOCC4)c([N+](=O)[O-])c3)nc2c1 | 96.7% |
| CNc1cc(C(=O)O)nc(NC)n1 | 105% |
| Clc1ccccc1-c1nc(Nc2nc3ccccc3s2)nc(C(Cl)(Cl)Cl)n1 | 32.9% |
| CC[n+]1c(/C=C/c2ccc(N3CCCC3)cc2)cccc1/C=C/c1ccc(N2CCCC2)cc1 | -20.8% (active) |
| COc1ccc(C2OC(N)=C(O)C2=O)cc1OC (stereo unspecified) | 92.6% |
| O=C(Oc1ccc(CO[N+](=O)[O-])cc1)c1ccccc1 | -45.9% (active) |
| COc1ccc(/C(=N\N)C(=O)c2ccccc2)cc1 (tested in a mixture with another compound) | 77.8% |
| CCN1C(=O)/C(=C/C(=O)OC)S/C1=N\NC(=O)c1cc2ccc1/C=C\c1ccc(cc1)/C=C\2 | 88.4% |
| Cc1ccc2c(n1)C[C@H](C(C)(C)O)CC[C@H]2C | 103% |
| NC(=O)c1ccc(C2C3=C(CCCC3=O)OC3=C2C(=O)c2ccccc2C3=O)cc1 (stereo unspecified) | -30.4% (active) |
| NC(=S)N/N=C/c1cn(-c2ccccc2)nc1-c1cc2ccccc2oc1=O | 20.4% |
| COc1ccc(C(=O)CSc2nc(-c3cc(OC)ccc3OC)cc(-c3ccc(Cl)cc3)c2C#N)cc1 | 106% |
| Clc1ccc(N2N=C(c3cccc(Nc4ccncc4)c3)CC2c2ccc(Br)cc2)cc1 (stereo unspecified) | 0.656% (active) |
| CC(=O)Nc1ccc(S(=O)(=O)NC2CCCCC2)cc1 | 96% |
| CCCCn1c(=O)[nH]c(N)c(C(c2ccc(F)cc2)c2c(N)[nH]c(=O)n(CCCC)c2=O)c1=O | 78.7% |
| O=[N+]([O-])c1cc([N+](=O)[O-])c(NN=C(c2ccc(O)cc2)c2ccc(O)cc2)cc1Cl | 12.7% |
| COc1cc(-c2nc3ccc(C)cc3[nH]2)ccc1OCC(=O)N=Nc1c(O)[nH]c2ccc(Cl)cc12 | -55.6% (active) |
| CCc1c2c(nc3ccc(OC(=O)N4CCC(N5CCCCC5)CC4)cc13)-c1cc3c(c(=O)n1C2)COC(=O)[C@]3(O)CC | -14% (active) |
| Cc1nnc(NC/C=C/c2ccccc2)s1 | 98% |
